Source: PubChem BioAssay
Shown are actives, neighbours in structure and some others; about 2% of the full set was active somewhere.
PKA-R2B activ = PKA-R2B complex activation | activation, % at 11.4 µM | AID 504700 | 340,000 compounds, 0.079% hits | P22694+P31323 | PKA-R2B holoenzyme dissociation, Cy5-IP20 fluorescence polarization; R2B truncated from residue 108, S112A mutant; 0% DMSO only, 100% 113 µM cGMP;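 active = activation above a cutoff set at the mean over all compounds plus 3 SD, cut at about 18% in these data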;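 also: higher means more holoenzyme dissociation and a rise in polarization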
Target sequence (P31323 whole entry, looked up, other chains not shown, the tested form may be a part): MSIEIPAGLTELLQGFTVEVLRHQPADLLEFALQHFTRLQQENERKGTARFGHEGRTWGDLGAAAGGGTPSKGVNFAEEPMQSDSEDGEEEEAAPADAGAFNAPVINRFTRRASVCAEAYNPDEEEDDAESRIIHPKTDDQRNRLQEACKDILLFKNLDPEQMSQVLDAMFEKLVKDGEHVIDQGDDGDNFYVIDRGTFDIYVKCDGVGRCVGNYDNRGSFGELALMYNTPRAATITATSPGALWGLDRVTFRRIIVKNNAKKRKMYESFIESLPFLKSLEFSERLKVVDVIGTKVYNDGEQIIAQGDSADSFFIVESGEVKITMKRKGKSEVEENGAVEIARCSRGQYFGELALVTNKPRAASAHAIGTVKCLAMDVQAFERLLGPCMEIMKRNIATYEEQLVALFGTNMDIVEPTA
MsrA inhibitor = inhibits bovine methionine sulfoxide reductase A; purified bovine MsrA, absorbance read-out; inhibition, % at 15.5 µM; 360,000 compounds, 0.75% hits; AID 651718; in the data active = inhibition above about 4.5%;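 also: 0% = vehicle wells with enzyme and 100% = reference inhibitor wells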
SUMO Mot1 rescue = SUMOylation pathway inhibition by Mot1-301 growth rescue. S. cerevisiae Mot1-301 growth rescue, ATP luminescence, 38.5C; percent above DMSO median, 100 means doubled. growth rescue, % at 18.8 µM. 320,000 compounds, 1% hits. AID 2716;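 active = every valid replicate shows activation above 250% relative to neutral control wells; inactive = the rest, any valid replicate at or below 250%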;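 also: OY570 slx delta 5 strain wells were the positive control but not used for scaling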
bovine MsrA act = activators of bovine methionine sulfoxide reductase A | purified bovine MsrA, absorbance read-out | 360,000 compounds, 0.3% hits | activation, % at 10.6 µM; in the data active = activation above about 7.5%;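 also: 0% = vehicle and 100% = reference activator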
PKA-R1A activ = activators of PKA-R1A complex; PKA-R1A dissociation, Cy5-IP20 fluorescence polarization; scaled: DMSO 0%, 113 µM cGMP 100%; AID 504707; 340,000 compounds, 0.083% hits; activation, % at 11.4 µM;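 active = percent activation above the mean of all tested compounds plus 3 SD, cut at about 19% in these data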;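 also: higher means more PKAc released from R1A so a rise in polarization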
Mot1 SUMO dose = inhibits SUMO pathway, affecting Mot1-301 yeast growth | AID 493004 | S. cerevisiae Mot1-301 galactose growth, ATP luminescence, 24 h; -100 = growth of slx-deleted rescue strain | 2,300 tested, under 10 active | shares compounds with SUMO Mot1 rescue | growth activity, percent, % at 42 µM;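 active = Signal drops as the depositor expects, and the fitted half-maximal dose is no more than ten times the top valid tested dose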;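 also: more negative values mean stronger growth rescue toward the control strain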
An asterisk follows results filed as active.

`Cc1cc(C)c(NC(=O)CNC(=O)c2cc([N+](=O)[O-])ccc2N2CCOCC2)c(C)c1` gave PKA-R2B activ -4, MsrA inhibitor 1, SUMO Mot1 rescue 507*, bovine MsrA act -1, PKA-R1A activ 9 and Mot1 SUMO dose 0.
`Cc1ccc(S(=O)(=O)NC(=O)C2(C)CCN2C(=O)C2CCCCC2)cc1` (stereo unspecified) gave MsrA inhibitor 0 and bovine MsrA act 1.
For O=C(Nc1nc(-c2ccccc2)cs1)C1CCCCN1S(=O)(=O)c1ccc(Cl)cc1 (stereo unspecified) the results were PKA-R2B activ -9, SUMO Mot1 rescue 24, bovine MsrA act -8 and PKA-R1A activ -8.
`C#CCn1c(=NC(=O)CN2C(=O)CCC2=O)sc2cccc(OC)c21` gave PKA-R2B activ -2, MsrA inhibitor 0, SUMO Mot1 rescue active, bovine MsrA act -3, PKA-R1A activ 5 and Mot1 SUMO dose 1.
For Cc1ccc(C2=NN(CC(=O)NCc3cccs3)C(=O)CC2)cc1 the results were PKA-R2B activ -1, MsrA inhibitor 0, SUMO Mot1 rescue 399*, bovine MsrA act 1, PKA-R1A activ -6 and Mot1 SUMO dose 0.
Screening CC(NC(=O)C12CC3CC(CC(O)(C3)C1)C2)c1ccccc1 (stereo unspecified) returned PKA-R2B activ 14, MsrA inhibitor 0, SUMO Mot1 rescue 409*, bovine MsrA act -3, PKA-R1A activ -7 and Mot1 SUMO dose -1.
Screening O=C(OCC#CCSc1nnc(-c2ccccc2)o1)c1cc2ccccc2o1 returned PKA-R2B activ -9, MsrA inhibitor 1, SUMO Mot1 rescue 582*, bovine MsrA act -2, PKA-R1A activ -10 and Mot1 SUMO dose 0.
`O=C(C[n+]1ccc(Cc2ccccc2)cc1)Nc1ccc([N+](=O)[O-])cc1Cl` gave PKA-R2B activ -7, MsrA inhibitor 0, SUMO Mot1 rescue -12, bovine MsrA act 3 and PKA-R1A activ -2.
For O=C(Nc1cccc2[nH]ncc12)c1ccc(F)cc1 the results were PKA-R2B activ -3, MsrA inhibitor 0, SUMO Mot1 rescue -3, bovine MsrA act -5 and PKA-R1A activ 19*.
O=C(Cc1cccs1)Nc1cccc(-c2nc3cc4ccccc4cc3[nH]2)c1 was read as PKA-R2B activ -3, MsrA inhibitor 3, SUMO Mot1 rescue 811*, bovine MsrA act -5 and PKA-R1A activ -7.
Cc1cc(=O)oc(C)c1C(=O)NCCNC(=O)c1c(C)cc(=O)oc1C was read as PKA-R2B activ 11, MsrA inhibitor 1, SUMO Mot1 rescue 25, bovine MsrA act 5 and PKA-R1A activ 0.
`N#Cc1ccccc1OCC(=O)OCC(=O)N1CCCC1` gave PKA-R2B activ 0, MsrA inhibitor -1, SUMO Mot1 rescue -5, bovine MsrA act -2 and PKA-R1A activ 0.
CCCn1cnnc1CNC(=O)[C@@H](Cc1ccccc1)NC(=O)[C@H]1O[C@@H](n2ccc(=O)[nH]c2=O)[C@H](O)[C@@H]1O was read as MsrA inhibitor 0.
Screening C#Cc1cccc(Nc2nc(NC(C)C)nc3ccsc23)c1 returned MsrA inhibitor 0 and bovine MsrA act 0.
Screening O=C(N[C@H](Cc1ccccc1)C(=O)NCC1CCCCC1)[C@H]1O[C@@H](n2ccc(=O)[nH]c2=O)[C@H](O)[C@@H]1O returned MsrA inhibitor 0.
For Cc1ccccc1C(=O)NN(C)c1nc2ccccc2nc1C(F)(F)F the results were PKA-R2B activ -8, MsrA inhibitor -1, SUMO Mot1 rescue active, bovine MsrA act -7, PKA-R1A activ -5 and Mot1 SUMO dose 1.
For Cc1ccc(N2CCN(C3=NC(=O)C(Cc4ccccc4)S3)CC2)cc1 (stereo unspecified) the results were PKA-R2B activ -9, MsrA inhibitor -1, SUMO Mot1 rescue 152, bovine MsrA act -3 and PKA-R1A activ 0.
Nc1nc2ccccc2cc1C(=O)NCCCCc1ccccc1 was read as bovine MsrA act -2.
For NC(=O)C1CCCN(C(=S)Nc2cccc3ccccc23)C1 (stereo unspecified) the results were PKA-R2B activ 2, MsrA inhibitor 1, SUMO Mot1 rescue 909*, bovine MsrA act -2, PKA-R1A activ 6 and Mot1 SUMO dose 0.
Screening CN1CCN(C(=O)CCN2C(=O)/C(=C/c3ccccc3Cl)SC2=S)CC1 returned PKA-R2B activ -3, MsrA inhibitor 1, SUMO Mot1 rescue 378*, bovine MsrA act -6, PKA-R1A activ 1 and Mot1 SUMO dose -1.
For NC(=S)N=Nc1c(O)n(CCCl)c2ccc(Cl)cc12 the results were PKA-R2B activ 1, MsrA inhibitor 2, SUMO Mot1 rescue 341*, bovine MsrA act -4 and PKA-R1A activ -12.
`COc1ccccc1CNC(=O)C1CCC(=O)N1C(C)C` (stereo unspecified) gave PKA-R2B activ 0, MsrA inhibitor 0, SUMO Mot1 rescue 595*, bovine MsrA act 0, PKA-R1A activ -4 and Mot1 SUMO dose 0.
Screening CC(NS(C)(=O)=O)C(c1cccs1)N1CCN(c2ccc(F)cc2)CC1 (stereo unspecified) returned PKA-R2B activ -8, MsrA inhibitor 0, SUMO Mot1 rescue 33, bovine MsrA act 0 and PKA-R1A activ -10.
O=C(CN1CCN(Cc2ccc(Cl)cc2)CC1)N/N=C/c1ccncc1 was read as PKA-R2B activ -10, MsrA inhibitor 0, SUMO Mot1 rescue 374*, bovine MsrA act -9, PKA-R1A activ -4 and Mot1 SUMO dose 0.
Screening Cn1c(-c2ccco2)n[nH]c1=S returned PKA-R2B activ -6, MsrA inhibitor 0, SUMO Mot1 rescue 16, bovine MsrA act -6 and PKA-R1A activ -3.
Screening O=[N+]([O-])c1ccc(/C=N/NC2=NS(=O)(=O)c3ccccc32)cc1 returned PKA-R2B activ 1, MsrA inhibitor 2, SUMO Mot1 rescue -4, bovine MsrA act -4 and PKA-R1A activ -6.
For O=c1oc2ccc3ccccc3c2cc1-c1nc2ccccc2o1 the results were PKA-R2B activ -14, MsrA inhibitor 2, SUMO Mot1 rescue -2, bovine MsrA act 0 and PKA-R1A activ -2.
For c1ccc(-c2csc(NC3CCCCC3)n2)cc1 the results were PKA-R2B activ 3, MsrA inhibitor 1, SUMO Mot1 rescue 923*, bovine MsrA act -4, PKA-R1A activ -4 and Mot1 SUMO dose 0.
For O=C(NC1CCc2ccccc21)c1cc(COc2ccc(F)cc2F)on1 (stereo unspecified) the results were PKA-R2B activ -5, MsrA inhibitor 1, SUMO Mot1 rescue 396*, bovine MsrA act -7, PKA-R1A activ 0 and Mot1 SUMO dose 0.
`COc1ccc(C2Nc3ccccc3C(=O)N2NS(=O)(=O)c2ccc(C)cc2)c(OC)c1` (stereo unspecified) gave PKA-R2B activ -4, MsrA inhibitor 1, SUMO Mot1 rescue -22, bovine MsrA act -2 and PKA-R1A activ 0.
